Screening results as filed in PubChem.
Compounds with a hit are over-represented: about 0.51% of the library has one in this group of screens.
phage Ecoli inh: growth loss of phage-infected E. coli, primary screen, RecBCD inhibitor project, absorbance, with phage, HTS; inhibition, % at 11.9 µM; AID 651602, 2012; actives 0.26% (n = 360,000); in the data active = inhibition above about 11%
AddAB inh: growth inhibition of E. coli expressing H. pylori AddAB, primary screen, AddAB inhibitor project, absorbance; actives 0.29% (n = 330,000); inhibition, % at 11.9 µM; AID 435030, 2010; in the data active = inhibition above about 12%;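 note: 0% = vehicle wells of infected cells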
E coli growth-1: E. coli growth inhibition, primary screen, OD600; Escherichia coli growth, 23 h; stronger effect = lower value; OD600 absorbance (concentration not given with the values); actives 0.21% (n = 330,000);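 active = OD600 absorbance below the run mean of sample wells minus 3.6 SD, in any replicate, cut at about 0.56 in these data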
Tat export inh: E. coli Tat export inhibitors, primary screen, MC4100, TorA-mCherry reporter, fluorescence, single point; inhibition, % at 10 µM; actives 0.036% (n = 340,000); AID 488895, 2010;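 active = mean replicate inhibition at least 50% and at least half of replicates individually reaching 50%; inconclusive = only one of the two criteria met; inactive = neither criterion met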;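 note: exported cargo escapes ClpAP degradation while cytoplasmic cargo is degraded and loses fluorescence; 0% = median of neutral control wells and 100% = median of NaSCN control wells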
E coli growth-2: E. coli V3065 growth inhibition, primary screen, counter-screen for AddAB inhibitor project, absorbance, OD600 | 18 h | inhibition, % at 11.9 µM | actives 0.27% (n = 330,000);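 active = inhibition above the campaign's mean inhibition across all tested compounds plus 3 SD, cut at about 9.9% in these data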;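 note: uninfected addAB+ strain grown without phage in ampicillin broth; 0% = DMSO wells and 100% = ciprofloxacin 0.95 µg/ml wells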
AddAB conf: growth loss of phage-infected E. coli expressing H. pylori AddAB, confirmation, AddAB inhibitor project, absorbance, E. coli V3065, T4 phage, triplicate. AID 488942, 2010. inhibition, % at 11.9 µM. shares compounds with AddAB inh. OD; T4 phage with gene 2 nonsense mutations. actives 64% (n = 880);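 active = mean inhibition above a set limit taken from the earlier primary screen, cut at about 13% in these data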;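 note: higher means less bacterial growth since AddAB block lets phage replicate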
RecBCD counter: growth loss of RecBCD+ E. coli with mutant T4 phage, counter-screen for AddAB inhibitor project, absorbance, V66 E. coli | actives 73% (n = 880) | shares compounds with AddAB inh | inhibition, % at 11.9 µM | OD growth;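 active = mean inhibition above the mean of solvent-only control wells plus 3 SD, cut at about 4% in these data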;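 note: optical density read after an 18 h incubation at 37 °C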
bact viab count: bacterial viability inhibition counter-screen, confirmation, counter-screen for AddAB inhibitor project, absorbance; shares compounds with AddAB inh; absorbance (AddAB counterscreen); inhibition, % at 11.9 µM; actives 35% (n = 880); in the data active = inhibition above about 25%
* = called active by the depositor; u = inconclusive; x = no result given.

SMILES	phage Ecoli inh	AddAB inh	E coli growth-1	Tat export inh	E coli growth-2	AddAB conf	RecBCD counter	bact viab count
O=c1oc2ccccc2c(NC(c2ccccc2)c2ccccc2)c1[N+](=O)[O-]	3	39*	0.7	-13	6	101*	5.3*	12
CCCOc1ccc(S(=O)(=O)n2cc(F)c(=O)[nH]c2=O)cc1	3	13*	0.69	2	6	11	1	5
CCc1ccc(NC(=O)CC2C(=O)N(c3cccc(C)c3)C(=O)N2C2CC2)cc1 (stereo not given)	4	99*	0.78	-10	53*	0	0	-2
O=C(COC(=O)Cc1n[nH]c(=O)c2ccccc12)Nc1c(Cl)cccc1C(F)(F)F	7	56*	0.61	-3	27*	-1	0	-2
O=C(NCc1cccnc1)Nc1ccc2c(c1)OCO2	3	14*	0.68	0	0	-2	1	-1
CC=CC(=O)Nc1cccc(C2=NOC3(C2)CC(C(N)=O)N(C(=O)C=CCC)C3)c1 (stereo not given)	x	x	0.725	x	x	x	x	x
CC1CN(C(C)CO)C(=O)c2cccc(NC(=O)C3CC3)c2OC1CN(C)Cc1ccc(Cl)c(Cl)c1 (stereo not given)	x	x	0.689	x	x	x	x	x
NC(=O)C1CC2(CC(c3cccc(NC(=O)C4CCC(=O)N4)c3)=NO2)CN1C(=O)c1ccccc1 (stereo not given)	x	x	0.668	x	x	x	x	x
CC(NC(=O)c1nc[nH]c1C(=O)NCC(=O)OC(C)(C)C)C(=O)OC(C)(C)C (stereo not given)	x	x	0.702	x	x	x	x	x
CCCNC(=O)c1ccc2c(=O)c(O)c(-c3ccc(OC)cc3)[nH]c2c1	x	18*	0.73	-4	16*	11	13*	14
O=C(NC1C2CC3CC(C2)CC1C3)c1ccc2c(c1)OCO2 (stereo not given)	-3	3	0.66	5	-1	x	x	x
CCNc1c([N+](=O)[O-])c(=O)oc2ccccc12	5	13*	0.61	4	8	29*	2	3
COc1cccc(NC(=S)Nc2ccc(F)cc2)c1	4	1	0.7	12	0	x	x	x
COc1ccc(NC(=O)CC2C(=O)N(c3cccc(C)c3)C(=O)N2C2CCCCC2)cc1 (stereo not given)	2	0	0.74	-4	0	x	x	x
CCOC(=O)c1cn(C2CC2)c2c(F)c(NCCCN(C)C)c(F)cc2c1=O	1	13*	0.65	1	8	13*	1	4
CCN(c1cccc(C)c1)S(=O)(=O)c1cccc2nsnc12	3	1	0.68	-23	-1	x	x	x
Cc1ccc(C(=O)N2CCCC(CCC(=O)NCc3ccccc3F)C2)cn1 (stereo not given)	2	-2	0.72	0	-2	x	x	x
CCOC(=O)C1C2COc3ccc(OC)cc3C2N2C(=O)CN(CC3CCCO3)C(=O)[C@@]12C (stereo not given in full)	x	x	0.698	x	x	x	x	x
Cc1cccc(N(C)S(=O)(=O)c2cccc3nsnc23)c1	3	14*	0.71	0	-2	0	1	-1
Cc1ccccc1N(CC(=O)NN=Cc1cc(C)n(-c2ccccc2C)c1C)S(C)(=O)=O	x	x	0.781	x	x	x	x	x
Cc1cc(C(C)(C)C)cc(C)c1CC1=NCCN1	3	14*	0.7	-14	10.0*	53*	1	24
O=C(C1CC=CC2CCN(Cc3ccc(Cl)c(Cl)c3)C(=O)C21)N1CCOCC1 (stereo not given)	x	x	0.63	x	x	x	x	x
CCOc1ccc2[nH]c3c(NCCN(C)C)ncnc3c2c1	1	0	0.68	8	-1	x	x	x
Cc1cc(C)c(S(=O)(=O)N2CCOC2CNC(=O)C(=O)NCc2cccnc2)c(C)c1 (stereo not given)	1	54*	0.72	3	34*	-1	1	-1
O=C(COC(=O)Cc1c[nH]c2ccccc12)Nc1c(Cl)cccc1C(F)(F)F	0	3	0.67	5	-3	x	x	x
SMILES	phage Ecoli inh	AddAB inh	E coli growth-1	Tat export inh	E coli growth-2	AddAB conf	RecBCD counter	bact viab count
COc1cc2c(c(OC)c1OC)-c1c(cc3c(c1OC)OCO3)C1OC2C(C)C1C (stereo not given)	x	x	0.681	x	x	x	x	x
CCOC(=O)C=Cc1ccccc1S(=O)(=O)NC(C)(C)C	x	x	0.692	x	x	x	x	x
Cc1ccc(C(NC(=O)C(C)C)c2cc([N+](=O)[O-])c3cccnc3c2O)cc1 (stereo not given)	3	6	0.66	-8	1	x	x	x
Cn1ccnc1SCC(=O)c1ccc(Cl)cc1	-1	82*	0.68	-3	35*	0	0	-5
Cc1cccc(C(N)=NOC(=O)c2ccco2)c1	x	x	0.701	x	x	x	x	x
COc1ccc(Cl)cc1C(=O)Nc1ccc(NC(C)=O)cc1	4	1	0.71	-4	0	x	x	x
COc1ccc(C2=CC(=O)C[C@H](c3ccc(Cl)cc3)C2)cc1	2	2	x	12	-1	x	x	x
NC(=O)c1ccsc1NC(=O)COC(=O)c1ccc([N+](=O)[O-])o1	9	97*	0.62	8	13*	97*	8.3*	19
CCCNC(=O)c1ccc2c(=O)c(O)c(-c3ccsc3)[nH]c2c1	x	18*	x	-11	18*	13*	12*	11
CC(=NNC(=O)C1CC1c1ccccc1)c1cccc([N+](=O)[O-])c1 (stereo not given)	x	x	0.76	x	x	x	x	x
COc1ccc(C2=CC(=O)CC(c3ccc(OC)cc3)C2)cc1 (stereo not given)	2	16*	x	0	10*	-4	1	-2
O=S1(=O)Nc2c(ccc3cccnc23)-c2ccccc21	x	51*	0.22*	21	51*	45*	49*	46*
CCOC(=O)C=Cc1ccc2c(c1)S(=O)(=O)N(c1cccc(OC)c1)C2CC(=O)OCC (stereo not given)	x	x	0.707	x	x	x	x	x
Cc1cc(C(=O)N2CCN(c3cc(Cl)ccc3C)CC2)on1	1	127*	0.67	-5	-3	5	0	-1
COc1ccc(OCC(O)CNc2ccc(Br)cc2)cc1 (stereo not given)	11	12*	0.58	-45	9	13*	9.3*	10
C#Cc1ccc(C2C=C(C(=O)NCc3ccccc3)OC(OCCCCO)C2)cc1 (stereo not given)	x	x	0.704	x	x	x	x	x
CC(C)COc1ccc(S(=O)(=O)n2cc(F)c(=O)[nH]c2=O)cc1	7	13*	0.67	-4	7	4	2	4
Cc1ccc(CNC(=O)C(=O)NCC2OCCN2S(=O)(=O)c2cccs2)cc1 (stereo not given)	2	95*	0.73	-5	87*	3	-1	-2
CC(C)Cc1cc(C(=O)NCCN2CCOCC2)no1	2	19*	0.72	-8	4	-2	1	-1
C#CCOCCOCCOCCNc1nc(N2CCN(C(=O)C(CCCCN)n3cc(CN)nn3)CC2)nc(N2CCN(C(=O)C(C(C)O)n3cc(C(N)CCCCN)nn3)CC2)n1 (stereo not given)	x	x	0.683	x	x	x	x	x
COC(=O)c1ccc(C2C=C(C(=O)O)OC(OCc3ccc(CO)cc3)C2)cc1 (stereo not given)	x	x	0.666	x	x	x	x	x
